High-throughput results deposited in PubChem BioAssay by National Center for Advancing Translational Sciences (NCATS).
Compounds with a hit are over-represented: about 19% of the library has one in this group of screens.
Pf growth 48h: P. falciparum growth inhibition at 48 hours (one generation) | AID 504832 | Potency, µM (titrated, usually from 28.7 µM), without a hit: top-dose activity change, negative = inhibition, usual class: inhibitors | 310,000 tested, 5.9% active | P. falciparum luciferase growth in erythrocytes, 48 h; further: potency means the concentration at half of the fitted maximal effect; on the % scale 0 is the no-effect control and ±100 the full control effect
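Erythrocytes infected with P. falciparum carrying an integrated firefly luciferase reporter (2% hematocrit, 0.1% parasitemia final) were exposed to compounds in RPMI 1640 with 0.5% Albumax at 37 C, 5% CO2. Growth inhibition was scored as reduced luminescence.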
Shiga inhibitor: inhibitors of Shiga toxin in Vero cells | 290,000 tested, 9.2% active | inhibition, % at 38.7 µM | AID 2315 | Vero cells, Shiga toxin protein synthesis inhibition reporter; in the data active means inhibition mostly above about 28%, no sharp cut-off; inactive means mostly below about 43%; further: 0% is about no effect
SARS PLpro yeast: inhibitors of SARS-CoV papain-like protease in yeast. Potency, µM (titrated, usually from 32.9 µM), without a hit: at the highest dose activity, positive = growth rescue, actives largely listed as activators. 330,000 tested, 0.19% active. S. cerevisiae expressing SARS-CoV PLpro, growth rescue. AID 485353; calls by dose curve; further: potency means the concentration at half of the fitted maximal effect; 0% is about no effect; nearly all actives have a fitted effect of over 55% in size
Cycloheximide cs: counter-screen hit for Shiga toxin inhibitors, cycloheximide. cell reporter, cycloheximide protein synthesis inhibition counterscreen. max response, %. 300,000 tested, 12% active; in the data active means max response mostly above about 13%, no sharp cut-off; inactive means mostly below about 14%; further: read at 38.3 µM for the half of the compounds with a filed dose; 0% is about no effect
AMA1 RON2 block: inhibitors of Plasmodium falciparum AMA1-RON2 interaction | AID 720542 | Potency, µM (titrated, usually from 58.2 µM), without a hit: top-dose activity change, negative = inhibition, usual class: inhibitors | AlphaScreen AMA1-biotinylated RON2 peptide binding | 360,000 tested, 0.2% active;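 further: potency means the concentration at half of the fitted maximal effect; 0% = vehicle wells and -100% = peptide control; nearly all actives have a fitted effect of over 45% in size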
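AMA1 (3D7) with his tag at 25 nM final met compounds first, then biotinylated RON2 peptide at 25 nM; detection used donor plus acceptor beads, 10 µg/mL apiece, read by AlphaScreen after 30 min at room temperature.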
Pf growth 96h: P. falciparum growth inhibition at 96 hours. P. falciparum luciferase reporter growth, 96 h. Potency, µM (titrated, usually from 28.7 µM), for inactives: at the highest dose activity change, negative = inhibition, usual class: inhibitors. 320,000 tested, 6.9% active. AID 504834; further: potency means the concentration at half of the fitted maximal effect; on the % scale 0 is the no-effect control and ±100 the full control effect
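Infected RBCs, 2% Hct / 0.05% parasitemia final; luciferase-reporter P. falciparum; cpd 96 h, 37 C, 5% CO2; luciferase detection reagent; luminescence.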
* = called active by the depositor; ? = inconclusive; / = not tested or not shown; [ ] = remark or other dose. Unless noted, the call rests on the fitted dose curve; in most records, active means well fitted curve in the direction sought with a large enough effect; inconclusive means small, poorly fitted or top-dose-only effect, or another doubt; inactive means no such curve, though single readings can be large; an effect the other way counts as inactive or inconclusive.

SMILES | Pf growth 48h | Shiga inhibitor | SARS PLpro yeast | Cycloheximide cs | AMA1 RON2 block | Pf growth 96h
Cc1ccc(S(=O)(=O)N2CCCCC2)cc1NC(=O)c1ccc(Br)o1 | 7.38µM* | / | -2.2% | / | -3.8% | ?
Cc1cccc(S(=O)(=O)Nc2ccc(-c3ccc4nncn4n3)cc2)c1 | ? | / | -3.2% | / | -5.2% | 5.4%
CN(C(=O)CCCOc1ccc2[nH]c(=O)ccc2c1)C1CCCCC1 | ? | / | / | / | / | 0.601µM*
c1ccc2sc(Sc3ncnc4sccc34)nc2c1 | 1.85µM* | 45.9* | 3.3% | 41.6* | 5.1% | 0.738µM*
COc1ccc(-n2c(C)cc(C(=O)COC(=O)Cn3cnc4ccccc43)c2C)cc1 | 13.1µM* | -2.0 | -10.8% | 1.1 | -25.0% | 48.0%
COC(=O)N1N=C(c2ccc(Br)cc2)CC1(O)C(F)(F)F (stereo not given) | 104.1% | 40.1* | 7.7% | 47.3* | -10.0% | 8.6%
O=C(c1ccc(F)cc1)c1ccc(N2CCCC2)cc1 | ? | 150.7* | -8.4% | 62.7* | 62.6% | ?
O=C(O)C1C2C=CC(C2)C1C(=O)Nc1ccc2c(c1)OCCO2 (stereo not given) | 30.7% | 112.8* | -2.0% | 79.5* | 20.8% | /
Oc1ccc2ccccc2c1CNc1cnc2ccccc2c1 | / | 91.9* | -15.2% | 29.4* | 4.9% | ?
CCOC(=O)CSc1ncnc2c1cnn2-c1ccccc1 | 12.0% | 31.4 | -5.5% | -3.4 | 21.2% | 13.7%
Cc1nc2cc(NC(=O)NCc3ccco3)ccc2n1C | 138.9% | 85.4* | 0.0% | 41.3* | -3.9% | /
CCCC(=O)Nc1sc(C)c(C)c1C#N | 18.9% | 24.7 | -0.7% | -5.0 | -8.1% | 23.9%
CCOC(=O)c1sc(NC(=O)CSc2nnnn2-c2ccc(C)c(C)c2)nc1C | 24.2% | -26.0 | -6.9% | 0.9 | 2.1% | 2.33µM*
CCCc1nnc(NC(=O)CCC(=O)N2CCN(Cc3cc(Cl)ccc3OC)CC2)s1 | -16.2% | 20.9 | 2.9% | 10.1 | -1.1% | ?
CC(NC(=O)Cc1ccc(S(=O)(=O)N2CCOCC2)s1)c1ccc(Cl)c(Cl)c1 (stereo not given) | ? | / | / | / | -12.6% | 1.8%
O=C(CN(c1ccc2c(c1)OCCO2)S(=O)(=O)c1ccccc1)NCc1ccc(Cl)cc1 | -25.7% | -9.3 | 2.7% | -6.3 | -6.0% | 11.7µM*
COc1ccc(CCNc2ccc(N3C(=O)CC(C)C3=O)cc2[N+](=O)[O-])cc1OC (stereo not given) | ? | 14.0 | -3.8% | 3.0 | -25.4% | ?
Cc1cc(N2CCC(C)CC2)nc(SCC(=O)c2ccccc2)n1 | ? | 28.8* | -20.8% | 12.6* | -4.5% | ?
S=C(Nc1ccc(Cl)cc1)c1nc2ccccc2s1 | 69.4% | 35.0 | -4.7% | 33.9* | ? | -16.2%
N#Cc1cc2cc3c(cc2nc1N1CCCCC1)OCCO3 | 21.0% | 46.1 | 1.6% | 21.8* | 5.4% | -3.8%
Cc1c(OC(C)C(=O)NCC(O)c2ccccc2)ccc2c3c(c(=O)oc12)CCCC3 (stereo not given) | 8.28µM* | -5.0 | -1.8% | 11.1 | 0.1% | 4.15µM*
Cc1nn(-c2ccccc2)nc1C(N)=O | 50.5% | -6.9 | 0.9% | 4.5 | -9.4% | 40.6%
CCNC(=O)C1(C)CCCN(Cc2ccc3ccccc3c2Br)C1 (stereo not given) | / | / | / | / | 0.8% | /
CCNc1ccccc(C(=O)/C=C/c2ccc3c(c2)OCO3)c1=O | / | 54.4 | -12.3% | 23.7* | -29.2% | ?
CCCC(C)NC(=O)COc1ccc(Sc2ccc(OCC(=O)NC(C)CCC)cc2)cc1 (stereo not given) | 7.38µM* | -5.1 | 17.1% | -1.4 | -18.8% | ?
SMILES | Pf growth 48h | Shiga inhibitor | SARS PLpro yeast | Cycloheximide cs | AMA1 RON2 block | Pf growth 96h
CC1(C2(O)CCCCC2)NCCc2ccccc21 (stereo not given) | 6.7% | / | -0.2% | / | -7.0% | 45.6%
O=C(Nc1nc(-c2nc3ccccc3s2)cs1)C1CC1 | 53.1% | 85.2* | -7.8% | 63.3* | -8.7% | 136.9%
O=C(Nc1ccc(N2CCN(Cc3ccccc3Cl)CC2)cc1)c1cccnc1 | ? | -6.9 | 2.0% | 1.2 | -16.3% | 6.6%
CC[N+]1(C)CCC(O)(c2ccc(OC)cc2)C(C(=O)c2ccc(OC)cc2)C1 (stereo not given) | / | / | / | / | 13.0% | /
Cc1cc(C)cc(C(=O)OCC(=O)Nc2ncccn2)c1 | 4.4% | / | -6.0% | / | -3.9% | 24.8%
CCCc1[nH]n(-c2nc3ccccc3s2)c(=O)c1C=NCC(C)C | ? | 62.1 | -19.1% | 2.9 | -11.7% | /
CCOc1cc(NC(=O)C2CC2)c(OCC)cc1NC(=O)CCn1nnc2ccccc21 | -6.4% | 1.9 | 2.5% | -5.1 | 7.8% | -6.9%
CSc1nc2ccc(NC(=O)C3=NNC(=O)CC3)cc2s1 | 0.0% | 46.6 | -1.2% | 16.5* | -2.5% | 9.7%
O=C(N/N=C/c1ccncc1)c1nc2ccccc2c(=O)[nH]1 | 51.5% | 31.7 | 0.8% | 17.4* | 90.8% | 57.1%
CNc1oc(-c2ccc(Cl)cc2)nc1C#N | 123.1% | 177.7* | -11.6% | 36.7* | -1.9% | 1.0%
C[C@@H](C(=O)O)c1ccc(C(=O)c2ccccc2)s1 | 6.0%[12.8 µM] | / | / | / | / | -14.4%[12.8 µM]
O=S(=O)(Nc1ccc(Cl)c(Cl)c1)N1CCOCC1 | 7.2% | 12.9 | -0.7% | -0.5 | 12.7% | 4.65µM*
CC(=O)c1cnc(-c2ccccn2)s1 | 10.4µM* | 22.9 | 3.1% | 34.3* | 110.9% | ?
Cc1c(N2C(=O)c3cccc4cccc(c34)C2=O)cnn1C | 17.3% | -4.5 | 1.1% | -2.2 | 0.0% | 28.4%
Cc1cc(N2C(=O)CCC2=O)n(-c2ccccc2)n1 | 3.9% | -7.2 | -6.5% | -1.3 | 11.6% | 10.4µM*
CC(C)C(C(=O)OCC(=O)c1ccccc1)N1C(=O)C2C3C=CC(C3)C2C1=O (stereo not given) | 9.4% | 37.5 | 0.0% | -2.1 | -1.7% | 12.4%
CC1(C(=O)NS(=O)(=O)C2CC2)CCCN(C(=O)c2ccc3c(c2)OCO3)C1 (stereo not given) | / | / | / | / | 9.7% | /
CC1=NN(c2ccccc2)C(=O)C1N=Nc1cccc(O)c1 (stereo not given) | 103.7% | 86.3* | -5.3% | 43.5* | -4.1% | 73.9%
ON=Cc1ccnc2ccccc12 | / | / | / | / | 12.1% | /
COc1ccc(CC(=O)NCC2CCCN(Cc3ccc(F)cc3F)C2)cc1 (stereo not given) | -4.8% | 0.6 | 3.1% | 1.4 | -3.8% | ?
